This is an account of results in PubChem BioAssay (EPA / NIEHS).

Records with an inconclusive call do not appear. Active and inactive are the calls of the source. Rule for the calls, unless noted: active = hit-call score of the fitted dose curve at least 0.9, where 1 is the maximum; inactive = score below 0.9.

In general, AC50 refers to the concentration giving half of the maximal activity seen.

Assay [1] in a line: ACEA_ER_80hr: ACEA Biosciences xCELLigence Real-Time Cell Analysis on Estrogen Receptor Agonism for Proliferation (AID 2282667; active = hit-call score of the fitted dose curve at least 0.9, where 1 is the maximum). The conditions noted are these: T47D proliferation, impedance (xCELLigence), 80 h. The essentials:
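Real-time impedance growth kinetics of human T-47D breast cells read 80 h after dosing, gain-of-signal fitted relative to DMSO. Compounds: 1:4 serial series, top final concentration 100 uM, n = 2.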

Assay [2] in a line: ATG_CRE_CIS: Attagene CIS-FACTORIAL HepG2 Assay for human cAMP Responsive Element (CRE) binding protein 3 (AID 2282926). The note with it: HepG2 CRE cis-reporter, Attagene multiplexed mRNA; actives raise or lower the signal. Put shortly: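 Multiplexed transcription-unit reporters transfected into HepG2; 24 h dosing; RT-PCR/capillary electrophoresis fluorescence read-out; bidirectional fit vs DMSO.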

Assay [3] has as its target CCAAT/enhancer-binding protein beta (Homo sapiens) (UniProt P17676). Nature of the assay: ATG_C_EBP_CIS: Attagene CIS-FACTORIAL HepG2 Assay for human CCAAT/Enhancer Binding Protein (C/EBP) beta (AID 2282927). The conditions noted are these: HepG2 Attagene cis-factorial transcription factor reporter; actives raise or lower the signal. Put shortly:
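Endogenous C/EBPb-driven reporter transcripts measured in transfected human HepG2 cells at 24 h via RT-PCR and capillary electrophoresis of labelled fragments. Activity fitted in both directions relative to DMSO baseline.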

Assay [4] in a line: ATG_CMV_CIS: Attagene CIS-FACTORIAL HepG2 Assay for human CMV (Internal Marker) (AID 2282928).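 Note: endpoint acts as a background internal control marker rather than a target.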 The note with it: HepG2 CMV promoter reporter, transcription factor profiling; actives raise or lower the signal. The essentials: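 After transient transfection of HepG2 with reporter transcription units driven by cis-regulatory promoters, cells receive test chemical for 24 h. Labeled reporter amplicons, digested with HpaI, are sized and quantified by capillary electrophoresis against DMSO.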

Assay [5] in a line: ATG_DR4_LXR_CIS: Attagene CIS-FACTORIAL HepG2 Assay for human Liver X Receptor (LXR), DR4 submotif (AID 2282929). The conditions noted are these: HepG2 Attagene DR4 cis-reporter, mRNA transcription; actives raise or lower the signal. Put shortly:
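Transiently transfected HepG2 liver cells; cis-regulated reporters; 24 h dosing. RT-PCR plus CE read-out of reporter mRNA. DMSO baseline, bidirectional curve fitting.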

Assay [6] addresses Aryl hydrocarbon receptor (Homo sapiens) (UniProt P35869). Briefly: ATG_Ahr_CIS: Attagene CIS-FACTORIAL HepG2 Assay for human Aryl Hydrocarbon Receptor (Ahr) (AID 2282930). The conditions noted are these: HepG2 AhR cis-factorial reporter transcription; actives raise or lower the signal. Put shortly:
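Reporter mRNA levels, quantified by RT-PCR and fluorescent capillary electrophoresis, reflect endogenous AhR transcriptional activity in HepG2 cells carrying transfected cis-promoter reporter constructs. Readout at 24 h post-dose; gain or loss fitted against DMSO baseline.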

A short description of assay [7]: ATG_AP_1_CIS: Attagene CIS-FACTORIAL HepG2 Assay for human Activator Protein 1 (AP-1) (AID 2282931). The conditions noted are these: HepG2 Attagene cis-factorial AP-1 reporter mRNA; actives raise or lower the signal. The essentials: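 We transfected HepG2 cells transiently with a set of cis-regulated reporter transcription units, dosed them for 24 h, and quantified reporter mRNA via RT-PCR and capillary electrophoresis, scoring gain or loss of signal relative to DMSO.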

Assay [8] in a line: ATG_AP_2_CIS: Attagene CIS-FACTORIAL HepG2 Assay for human Activator Protein 2 (AP-2) (AID 2282932). The conditions noted are these: HepG2 AP-2 cis-reporter, Attagene transcription factor profiling; actives raise or lower the signal. The essentials: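 Step one: transient transfection of HepG2 with reporter transcription units. Step two: 24 h chemical exposure. Step three: RNA extraction, RT-PCR, labelled fragment analysis by capillary electrophoresis; DMSO serves as baseline.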

Assay [9] is described as follows: ATG_BRE_CIS: Attagene CIS-FACTORIAL HepG2 Assay for human Bone Morphogenetic Protein (BMP) Response Element (BRE) (AID 2282933). The conditions noted are these: HepG2 BMP response element reporter, Attagene transcription factor profiling; actives raise or lower the signal. Put shortly: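 Fluorescence-labelled reporter cDNA fragments, separated by capillary electrophoresis, gave the signal for this component of a 52-readout multiplex. HepG2 cells were transfected, exposed to chemicals for 24 h, and compared with DMSO using bidirectional fitting.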

The target of assay [10] is Retinoic acid receptor alpha (Homo sapiens) (UniProt P10276). Briefly: ATG_DR5_RAR_CIS: Attagene CIS-FACTORIAL HepG2 Assay for human Retinoic Acid Receptor Alpha (RARE), DR5 submotif (AID 2282934). The conditions noted are these: HepG2 Attagene cis-factorial RARE DR5 reporter, mRNA; actives raise or lower the signal. Put shortly: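 Reporter transcripts from a DR5-regulated unit, measured via RT-PCR plus capillary electrophoresis, reflect endogenous RAR activity in transiently transfected human HepG2 liver cells. Exposure lasted 24 h; gain or loss of signal scored against DMSO.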
Chain of Retinoic acid receptor alpha (Homo sapiens) (P10276 whole entry, looked up): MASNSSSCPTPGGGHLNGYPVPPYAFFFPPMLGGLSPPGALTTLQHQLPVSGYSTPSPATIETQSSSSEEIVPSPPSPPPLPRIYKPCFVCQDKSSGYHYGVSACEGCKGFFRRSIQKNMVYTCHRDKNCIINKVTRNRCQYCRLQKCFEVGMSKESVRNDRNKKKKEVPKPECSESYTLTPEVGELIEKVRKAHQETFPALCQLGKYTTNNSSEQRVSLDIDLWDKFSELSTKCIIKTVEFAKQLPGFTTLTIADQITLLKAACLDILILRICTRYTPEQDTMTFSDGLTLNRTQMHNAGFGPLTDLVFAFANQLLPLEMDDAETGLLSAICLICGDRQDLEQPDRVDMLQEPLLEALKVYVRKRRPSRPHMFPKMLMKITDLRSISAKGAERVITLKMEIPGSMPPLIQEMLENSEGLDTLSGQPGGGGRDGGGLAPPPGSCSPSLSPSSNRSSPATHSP

Assay [11] concerns the target Transcription factor E2F1 (Homo sapiens) (UniProt Q01094). Nature of the assay: ATG_E2F_CIS: Attagene CIS-FACTORIAL HepG2 Assay for human E2F Transcription Factor 1 (AID 2282935). The conditions noted are these: HepG2 Attagene cis-reporter, E2F reporter RNA transcripts; actives raise or lower the signal. The essentials: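 Total RNA from 24 h-treated, reporter-transfected HepG2 cells undergoes DNase I treatment, oligo(dT) reverse transcription, PCR and 6-FAM primer extension before capillary electrophoresis.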

Assay [12] in a line: ATG_E_Box_CIS: Attagene CIS-FACTORIAL HepG2 Assay for human Enhancer Box (E-box) (AID 2282936). The note with it: HepG2 E-box cis-reporter transcription, actives raise or lower the signal. Put shortly: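 DMSO served as negative control and baseline for bidirectional fitting. Human hepatoma HepG2 cells, transiently transfected with cis-reporter constructs, were dosed 24 h; reporter mRNA read by RT-PCR and capillary electrophoresis.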

The nature of assay [13]: ATG_M_61_CIS: Attagene CIS-FACTORIAL HepG2 Assay for M61 Transcription Factor (Internal Marker) (AID 2282937). The conditions noted are these: HepG2 Attagene CIS-FACTORIAL M61 internal marker reporter; actives raise or lower the signal. Put shortly:
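Multiplexed reporter mRNA assay, HepG2 human hepatoma cells, 24 h treatment. Signal: FAM-labelled, HpaI-digested RT-PCR fragments by CE. Fit: bidirectional, baseline DMSO.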

The nature of assay [14]: ATG_EGR_CIS: Attagene CIS-FACTORIAL HepG2 Assay for human Early Growth Response 1 (EGR1) (AID 2282938). The note with it: HepG2 Attagene CIS-FACTORIAL EGR reporter mRNA; actives raise or lower the signal. Put shortly:
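Multiplexed cis-reporter system in human hepatoma HepG2 cells, transiently transfected. Cells are dosed for 24 h; reporter transcripts are amplified, fluorescently tagged and sized by capillary electrophoresis, with DMSO as negative control.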

Assay [15] in a line: ATG_M_19_CIS: Attagene CIS-FACTORIAL HepG2 Assay for M19 Transcription Factor (Internal Marker) (AID 2282939). The conditions noted are these: HepG2 Attagene CIS-FACTORIAL M19 internal marker reporter; actives raise or lower the signal. Put shortly: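 HepG2, MRTU transient transfection, 24 h dosing. Total RNA → RT-PCR → 6-FAM primer extension → HpaI digest → CE fluorescence. Bidirectional curve fit, DMSO negative control.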

Assay [16] in a line: ATG_ERE_CIS: Attagene CIS-FACTORIAL HepG2 Assay for Estrogen Response Element (ERE) (AID 2282940). The conditions noted are these: HepG2 ERE cis-reporter, Attagene RNA transcript; actives raise or lower the signal. Put shortly:
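After a 24 h chemical treatment, RNA from reporter-transfected HepG2 cells is reverse-transcribed, PCR-amplified and fluorescently labelled. Fragments separated by capillary electrophoresis give reporter signal; DMSO serves as negative control.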

A short description of assay [17]: ATG_Ets_CIS: Attagene CIS-FACTORIAL HepG2 Assay for human Erythroblast Transformation Specific (ETS) (AID 2282941). The note with it: HepG2 ETS cis-reporter transcription, actives raise or lower the signal. The essentials:
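Human HepG2 hepatoma cells were transiently transfected with promoter-driven reporter constructs and treated for 24 hours. Reporter transcripts were quantified by RT-PCR with fluorescent primer extension; bidirectional curve fitting used DMSO as reference.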

Assay [18] addresses Hepatocyte nuclear factor 3-beta (Homo sapiens) (UniProt Q9Y261). Nature of the assay: ATG_FoxA2_CIS: Attagene CIS-FACTORIAL HepG2 Assay for human Forkhead box A2 (FOXA2) (AID 2282942). The conditions noted are these: HepG2 cis-reporter transcription factor activity, 24 h; actives raise or lower the signal. The essentials: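 Multiplexed cis-element reporter assay in transiently transfected HepG2. Twenty-four hours post-dosing, RNA was reverse-transcribed, amplified, FAM-labelled, HpaI-digested and separated by CE. Activity gain or loss relative to DMSO.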

A short description of assay [19]: ATG_FoxO_CIS: Attagene CIS-FACTORIAL HepG2 Assay for human Forkhead box O (FoxO) (AID 2282943). The conditions noted are these: HepG2 Attagene cis-reporter, FoxO element, mRNA; actives raise or lower the signal. The essentials:
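Endogenous transcription factor activity read from multiplexed cis-promoter reporter transcripts in transiently transfected HepG2, 24 h after dosing. Reporter RNA measured via RT-PCR plus capillary electrophoresis of FAM-labeled products; gain or loss relative to DMSO.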

Assay [20] in a line: ATG_GATA_CIS: Attagene CIS-FACTORIAL HepG2 Assay for human GATA Binding Protein (AID 2282944). The note with it: HepG2 GATA cis-element reporter, Attagene multiplex mRNA; actives raise or lower the signal. Put shortly:
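Cells: HepG2, transiently transfected with cis-regulated reporter transcription units. Exposure: 24 h. Detection: RT-PCR plus capillary electrophoresis of FAM-labeled fragments. Analysis: bidirectional, DMSO as baseline.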

Chain of Aryl hydrocarbon receptor (Homo sapiens) (P35869 whole entry, looked up): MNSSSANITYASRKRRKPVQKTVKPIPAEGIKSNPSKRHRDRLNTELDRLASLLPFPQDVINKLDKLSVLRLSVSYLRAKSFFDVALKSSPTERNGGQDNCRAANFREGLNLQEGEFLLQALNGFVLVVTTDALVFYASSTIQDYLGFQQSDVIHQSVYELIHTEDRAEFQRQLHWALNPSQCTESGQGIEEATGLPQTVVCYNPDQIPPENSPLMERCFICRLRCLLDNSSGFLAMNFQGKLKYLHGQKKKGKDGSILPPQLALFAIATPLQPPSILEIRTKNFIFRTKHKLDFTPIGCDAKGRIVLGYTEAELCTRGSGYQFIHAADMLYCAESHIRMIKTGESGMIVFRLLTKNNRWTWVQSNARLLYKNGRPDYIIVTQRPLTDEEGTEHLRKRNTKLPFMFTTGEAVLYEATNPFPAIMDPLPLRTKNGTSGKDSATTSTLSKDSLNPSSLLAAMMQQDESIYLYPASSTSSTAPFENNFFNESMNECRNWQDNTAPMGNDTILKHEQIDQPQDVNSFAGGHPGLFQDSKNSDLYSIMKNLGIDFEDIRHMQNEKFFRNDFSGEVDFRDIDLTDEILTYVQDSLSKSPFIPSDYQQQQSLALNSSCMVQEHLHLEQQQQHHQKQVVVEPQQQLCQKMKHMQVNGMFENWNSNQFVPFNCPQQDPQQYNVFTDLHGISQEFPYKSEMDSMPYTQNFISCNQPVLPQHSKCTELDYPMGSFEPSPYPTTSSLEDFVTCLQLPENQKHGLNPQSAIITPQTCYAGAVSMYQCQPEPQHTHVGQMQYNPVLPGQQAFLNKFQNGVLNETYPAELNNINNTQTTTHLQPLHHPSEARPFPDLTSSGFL
Chain of Transcription factor E2F1 (Homo sapiens) (Q01094 whole entry, looked up): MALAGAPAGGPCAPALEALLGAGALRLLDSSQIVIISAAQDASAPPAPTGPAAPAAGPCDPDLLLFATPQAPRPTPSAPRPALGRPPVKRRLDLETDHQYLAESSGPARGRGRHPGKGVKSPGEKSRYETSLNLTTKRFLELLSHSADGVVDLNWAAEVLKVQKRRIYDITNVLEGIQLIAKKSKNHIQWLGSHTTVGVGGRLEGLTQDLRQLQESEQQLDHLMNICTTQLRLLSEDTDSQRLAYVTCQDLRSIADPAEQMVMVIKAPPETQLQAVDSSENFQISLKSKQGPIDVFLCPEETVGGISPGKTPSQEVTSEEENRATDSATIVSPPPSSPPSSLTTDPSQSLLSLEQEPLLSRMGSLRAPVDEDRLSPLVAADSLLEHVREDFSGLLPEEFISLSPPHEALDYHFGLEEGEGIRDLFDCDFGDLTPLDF
Chain of CCAAT/enhancer-binding protein beta (Homo sapiens) (P17676 whole entry, looked up, the tested form may be a part): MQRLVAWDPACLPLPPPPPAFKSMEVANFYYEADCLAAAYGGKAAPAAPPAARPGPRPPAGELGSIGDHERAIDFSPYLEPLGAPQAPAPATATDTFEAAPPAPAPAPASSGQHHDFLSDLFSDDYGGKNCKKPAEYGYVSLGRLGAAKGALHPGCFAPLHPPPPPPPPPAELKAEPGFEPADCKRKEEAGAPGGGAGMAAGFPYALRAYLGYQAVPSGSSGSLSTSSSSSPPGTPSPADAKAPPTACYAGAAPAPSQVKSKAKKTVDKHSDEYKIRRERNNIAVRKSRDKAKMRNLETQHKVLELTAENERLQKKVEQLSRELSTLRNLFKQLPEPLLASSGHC
Chain of Hepatocyte nuclear factor 3-beta (Homo sapiens) (Q9Y261 whole entry, looked up): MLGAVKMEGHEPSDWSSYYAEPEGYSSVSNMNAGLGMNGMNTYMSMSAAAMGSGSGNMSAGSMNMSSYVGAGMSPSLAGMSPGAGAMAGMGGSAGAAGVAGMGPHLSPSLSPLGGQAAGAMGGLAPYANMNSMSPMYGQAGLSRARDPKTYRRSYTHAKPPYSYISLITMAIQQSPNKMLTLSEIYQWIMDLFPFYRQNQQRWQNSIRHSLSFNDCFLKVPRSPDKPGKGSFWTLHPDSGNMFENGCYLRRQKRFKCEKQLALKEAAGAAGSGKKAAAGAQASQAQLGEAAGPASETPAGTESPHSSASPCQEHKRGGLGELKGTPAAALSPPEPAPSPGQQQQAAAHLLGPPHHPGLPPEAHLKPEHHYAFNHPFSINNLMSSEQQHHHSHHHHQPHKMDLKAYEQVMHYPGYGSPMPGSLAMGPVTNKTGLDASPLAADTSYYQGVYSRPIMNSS

In the case of `Nc1cc([N+](=O)[O-])cc(Cl)c1O`, the call in assay [1], in assay [2], in assay [3], in [4], in assay [5] and in assay [6] was inactive. Also, the outcome in assay [7], in assay [8], in [9], in [10], in [11] and in [12] was inactive. In addition, the compound was called inactive in [13], in assay [14], in [15], in [16], in assay [17] and in assay [18]. In addition, the compound was classed as inactive in [19] and in assay [20].

For the compound `O=C=Nc1cccc2c(N=C=O)cccc12`, the result in assay [1], in assay [2], in assay [3], in assay [4], in assay [5] and in assay [7] was inactive. In addition, the outcome in [8], in [9], in [10], in [11], in [12] and in assay [13] was inactive. For the same compound, the call in assay [14], in assay [15], in assay [16], in assay [17], in [18] and in [19] was inactive. Besides, the compound was classed as inactive in assay [20]. In addition, the AC50 in assay [6] is 4.73 µM (active).

Regarding `CC(O)C#CC(C)O` (stereo not given), the compound was classed as inactive in [1], in assay [2], in assay [8], in assay [10], in assay [11] and in assay [13]. Besides, the call in assay [15], in assay [16] and in [17] was inactive. The AC50 is 179 µM (active) in assay [3]; 176 µM (active) in [4]; 64.9 µM (active) in assay [5]; 72.8 µM (active) in [6]; 24.7 µM (active) in [7]; 182 µM (active) in assay [9]. Further, the AC50 in assay [12] was 185 µM (active); in assay [14], 82.9 µM (active); in assay [18] it was 131 µM (active); in assay [19], 63 µM (active); in [20], 69.2 µM (active).

With `CC(C)=CCCC(C)O` (stereo not given), the outcome in [1], in assay [2], in assay [3], in assay [4], in [5] and in assay [6] was inactive. Further, the compound was called inactive in assay [7], in assay [8], in [9], in assay [10], in assay [11] and in [12]. In addition, the compound was called inactive in assay [13], in [14], in assay [15], in assay [16], in [17] and in assay [18]. For the same compound, the outcome in assay [19] and in assay [20] was inactive.
